Compounds without any hit were thinned out: in the full panel of roughly 83,000, 20% have a hit.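 A percent growth of 40 corresponds to 60% growth inhibition; 0 means no net growth; -100 means all cells died. Active threshold: below 10.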 Values without a mark were called inactive. Activity calls are given as the source filed them.

Common to all, as to assay: NCI-60 one-dose screen, 48 h (100 = growth as untreated, 0 = no growth, -100 = all killed)
Holding throughout (conditions): 10 µM unless noted

In experiment [1] the test system is SR leukemia.
Experiment [2] relates to RPMI-8226 leukemia.
The test system of experiment [3] is OVCAR-8 ovarian.
The test system of experiment [4] is OVCAR-5 ovarian.
In experiment [5] the test system is OVCAR-4 ovarian.
Experiment [6] relates to SK-OV-3 ovarian.
Experiment [7] relates to IGROV1 ovarian.
In experiment [8] the test system is OVCAR-3 ovarian.
For experiment [9], the system named is NCI/ADR-RES ovarian.
Experiment [10] deals with T-47D breast.
Experiment [11] has as its system BT-549 breast.
Experiment [12] has as its system MDA-MB-435 melanoma.
Experiment [13] relates to SW-620 colon.
Experiment [14] deals with MCF7 breast.
Experiment [15] relates to HCT-116 colon.
Experiment [16] concerns HCC-2998 colon.
Experiment [17] concerns KM12 colon.
Experiment [18] deals with HS 578T breast.

`COc1cc(C2CC(c3ccc(Nc4nc(Nc5ccc(F)cc5)nc(Nc5ccc(Cl)cc5)n4)cc3)=NN2C(C)=O)cc(OC)c1OC` (stereo not given): the growth in experiment [1] is 45.3%; in experiment [2], 19.1%; in [3], 62.5%; in experiment [4] it was 83.5%; in experiment [5] it was 77.6%; in experiment [6], 92.8%. The growth in experiment [7] was 43.5%; in [8], 82.7%; in experiment [9] it was 69.8%; in experiment [10], 19%; in experiment [11], 13.4%; in [12], 95.7%. The growth in experiment [13] is 87%; in experiment [14], 46.6%; in experiment [15] it was 55.1%; in experiment [16], 89.3%; in experiment [17] it was 71.2%.

Turning to `O=C(NCOC(O)C(Cl)(Cl)Cl)NCOC(O)C(Cl)(Cl)Cl` (stereo not given), the growth is 109% in experiment [1]; 105% in [2]; 104% in [3]; 89.7% in [4]; 108% in [5]; 90% in experiment [6]. The growth in experiment [7] was 99.1%; in experiment [8], 116%; in experiment [18], 108%; in [10], 89.5%; in [11], 101%; in experiment [12] it was 107%. Also, the growth in [13] is 108%; in [14] it was 89.6%; in experiment [15], 99.9%; in experiment [16] it was 118%; in [17] it was 109%.

Regarding `Cc1cn(C2CCCCC2)c(=O)[nH]c1=O`, the growth is 111% in experiment [1]; 114% in [2]; 106% in experiment [3]; 94.9% in experiment [4]; 90.8% in [5]; 112% in experiment [6]. Moreover, the growth in [7] is 126%; in experiment [18], 121%; in [9] it was 109%; in experiment [10] it was 108%; in [11] it was 102%; in [12], 108%. Besides, the growth in experiment [13] is 109%; in experiment [14], 108%; in [15], 107%; in [16], 112%; in experiment [17], 117%.

Turning to `O=[N+]([O-])c1ccc2[nH]cc(-c3c4ccsc4cc4[nH]c5ccc([N+](=O)[O-])cc5c34)c2c1`, the growth in experiment [1] is 10.2%; in [2] it was 9.85% (active); in [3] it was 7.43% (active); in [4], 10.9%; in [5] it was 35.1%; in [6] it was 15.1%. The growth in experiment [7] was 21.9%; in experiment [8], -21.3% (active); in experiment [9], -14.1% (active); in experiment [10], 7.11% (active); in experiment [11], 24.7%; in experiment [12] it was -27.6% (active). In addition, the growth was 25% in experiment [13]; 9.14% (active) in [14]; 2.78% (active) in experiment [15]; 7.3% (active) in [16]; 3.79% (active) in experiment [17].

As for `Clc1ccc(/C=N\N=c2\scc(-c3ccc(Cl)cc3)n2/N=C/c2ccc(Cl)cc2)cc1`, the growth in experiment [1] is 93%; in experiment [2] it was 106%; in [3] it was 99.5%; in experiment [4], 105%; in experiment [5] it was 114%; in [6], 102%. For the same compound, the growth in [7] was 103%; in experiment [18] it was 96.5%; in experiment [9], 109%; in experiment [10], 96.1%; in experiment [11], 107%; in experiment [12], 103%. The growth in experiment [13] was 99.9%; in [14] it was 93.6%; in [15], 90%; in [16] it was 104%; in experiment [17], 105%.

Regarding `Nc1c(C(=O)c2ccccc2)nnc2ncnn12`, the growth was 94.6% in [1]; 101% in [2]; 107% in [3]; 121% in experiment [4]; 116% in experiment [5]; 98% in [6]. The growth in [7] is 106%; in experiment [8], 105%; in experiment [18], 106%; in experiment [9] it was 107%; in [12], 110%; in [14] it was 97.2%. For the same compound, the results for the growth in experiment [15], in experiment [16] and in experiment [17] were 105%, 97.6% and 105%, respectively.

As to `COc1ccc(-c2cncnc2N)cc1OC`, the growth in [1] is 102%; in experiment [2], 96.8%; in [3] it was 105%; in [4] it was 110%; in experiment [5], 108%; in experiment [6] it was -40.5% (active). For the same compound, the growth in experiment [7] is 111%; in [8], 115%; in [9], 105%; in experiment [10], -95.7% (active); in [11] it was 99.2%; in experiment [12], 104%. Also, the growth in experiment [13] is 101%; in experiment [14], 103%; in experiment [15], 94.8%; in experiment [16], 103%; in [17], 109%.

`O=C1NCC(=O)N(Cc2ccco2)[C@H]1Cc1ccccc1`: the growth is 92.6% in experiment [1]; 104% in [2]; 105% in experiment [3]; 106% in [4]; 103% in [5]; 96.7% in [6]. Further, the growth in experiment [7] is 109%; in [8] it was 110%; in [9] it was 104%; in [10], 88%; in experiment [11], 95.5%; in [12] it was 104%. Further, the growth was 107% in [13]; 91.5% in experiment [14]; 95.9% in experiment [15]; 109% in experiment [16]; 103% in experiment [17].

In the case of `CN(C)c1ccc(/C=C/c2c(F)cccc2F)cc1`, the growth was 93.7% in experiment [1]; 95.8% in experiment [2]; 99.7% in [3]; 104% in experiment [4]; 90.3% in [5]; 89.3% in [6]. Further, the growth in experiment [7] is 59.7%; in experiment [18], 89.9%; in experiment [10], 58.3%; in experiment [11], 94.7%; in [12], 101%; in experiment [13], 104%. The growth was 49.7% in [14], 91.8% in experiment [15], 95.1% in [16] and 91.7% in experiment [17].

The values above are taken from PubChem BioAssay (NCI).
